Experiment [1] in a line: TOX21_p53_BLA_p2_viability: Viability Assessment in the Tox21 HCT-116 p53 Agonism Beta-lactamase Assay, Phase 2 (AID 2283591).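 Further: actives lower the ATP signal meaning cytotoxicity.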 The essentials: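 HCT116 p53-bla cells, 4000/well, dosed after 5 h plating (217-fold dilution of DMSO stocks) and incubated 16 h at 37C. Viability taken as cellular ATP by CellTiter-Glo luminescence after 30 min RT; signal loss marks cytotoxicity.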

The target of experiment [2] is Cellular tumor antigen p53 (Homo sapiens) (UniProt P04637). Nature of the experiment: TOX21_p53_BLA_p2_ratio: Tox21 HCT-116 p53 Agonism Beta-lactamase Assay, Ratio, Phase 2 (AID 2283592). The essentials:
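Readout: blue/green (460/530 nm) FRET emission ratio after 2 h CCF4-AM loading at room temperature, excitation 405 nm. HCT116 p53 bla cells, 16 h compound exposure at 37C, 5% CO2; agonist direction fitted against DMSO baseline.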

Experiment [3] is described as follows: TOX21_p53_BLA_p3_viability: Viability Assessment in the Tox21 HCT-116 p53 Agonism Beta-lactamase Assay, Phase 3 (AID 2283593).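 Further: cells exposed to compound for 16 h before reading.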 The gist of the method:
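HCT116 cells, 4000/well, dosed 5 h after plating by pin transfer (217-fold dilution from DMSO stock) and incubated 16 h at 37C, 5% CO2. Viability read as ATP luminescence with CellTiter-Glo after 30 min at room temperature.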

Experiment [4] concerns the target Cellular tumor antigen p53 (Homo sapiens) (UniProt P04637). Nature of the experiment: TOX21_p53_BLA_p3_ratio: Tox21 HCT-116 p53 Agonism Beta-lactamase Assay, Ratio, Phase 3 (AID 2283596). The essentials: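 Cells were seeded at 4000/well, rested 5 h at 37C, then dosed with DMSO compound solutions (217-fold dilution) for 16 h. CCF4-AM substrate was loaded for 2 h at room temperature, and the 460/530 nm emission ratio was fitted for gain of signal versus DMSO.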

The target is the same in experiment [5]. Nature of the experiment: TOX21_p53_BLA_p4_ratio: Tox21 HCT-116 p53 Agonism Beta-lactamase Assay, Ratio, Phase 4 (AID 2283601). The gist of the method: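 HCT-116 p53 beta-lactamase reporter cells (4000/well) preincubated 5 h, then compound (217-fold dilution of DMSO stock) for 16 h at 37C. CCF4-AM substrate added 2 h at room temperature; 460/530 nm emission ratio fitted upward versus DMSO.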

A short description of experiment [6]: TOX21_p53_BLA_p4_viability: Viability Assessment in the Tox21 HCT-116 p53 Agonism Beta-lactamase Assay, Phase 4 (AID 2283597).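 Further: hits lower the luminescence signal meaning cytotoxicity.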 The gist of the method:
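ATP content by CellTiter-Glo luminescence, 30 min RT, read after the beta-lactamase ratio step. Cells: HCT116, 4000/well, compound added after 5 h, exposure 16 h at 37C. Signal loss = reduced viability.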

For experiment [7], the target named is Cellular tumor antigen p53 (Homo sapiens) (UniProt P04637). Nature of the experiment: TOX21_p53_BLA_p5_ratio: Tox21 HCT-116 p53 Agonism Beta-lactamase Assay, Ratio, Phase 5 (AID 2283599). The essentials: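 HCT-116 p53-bla cells (4000/well) plated 5 h, dosed with compound (217-fold DMSO dilution) for 16 h at 37 C; CCF4-AM substrate 2 h at room temperature. Activity is the 460/530 nm emission ratio (405 nm excitation), fitted in gain-of-signal direction versus DMSO.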
Cellular tumor antigen p53 (Homo sapiens), sequence (P04637 whole entry, looked up): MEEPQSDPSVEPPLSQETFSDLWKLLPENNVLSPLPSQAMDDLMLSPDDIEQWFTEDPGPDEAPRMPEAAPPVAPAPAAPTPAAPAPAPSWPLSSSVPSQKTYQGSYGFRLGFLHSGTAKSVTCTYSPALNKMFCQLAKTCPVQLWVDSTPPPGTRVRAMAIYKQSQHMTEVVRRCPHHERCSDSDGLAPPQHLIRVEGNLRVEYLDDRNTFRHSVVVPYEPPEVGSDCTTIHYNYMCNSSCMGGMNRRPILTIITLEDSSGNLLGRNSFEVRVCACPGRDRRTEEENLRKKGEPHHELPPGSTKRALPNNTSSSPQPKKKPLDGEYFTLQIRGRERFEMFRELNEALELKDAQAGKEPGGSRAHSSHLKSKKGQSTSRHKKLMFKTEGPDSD

Experiment [8] deals with PGR (gene 5241) (UniProt P06401). Nature of the experiment: TOX21_PR_BLA_Followup_Antagonist_ratio: Tox21 HEK293 Progesterone Receptor (PR) Antagonism Beta-lactamase Follow-Up Assay, Ratio (AID 2283934). The gist of the method: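 Read-out: blue/green beta-lactamase FRET ratio (cleaved ch2 over uncleaved ch1), fitted relative to DMSO baseline. Cells: PR-UAS-bla HEK293T, GAL4-UAS reporter, stimulated with 1 nM R5020 final; 16 hr compound exposure, 37C.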
PGR (gene 5241), sequence (P06401 whole entry, looked up, the tested form may be a part): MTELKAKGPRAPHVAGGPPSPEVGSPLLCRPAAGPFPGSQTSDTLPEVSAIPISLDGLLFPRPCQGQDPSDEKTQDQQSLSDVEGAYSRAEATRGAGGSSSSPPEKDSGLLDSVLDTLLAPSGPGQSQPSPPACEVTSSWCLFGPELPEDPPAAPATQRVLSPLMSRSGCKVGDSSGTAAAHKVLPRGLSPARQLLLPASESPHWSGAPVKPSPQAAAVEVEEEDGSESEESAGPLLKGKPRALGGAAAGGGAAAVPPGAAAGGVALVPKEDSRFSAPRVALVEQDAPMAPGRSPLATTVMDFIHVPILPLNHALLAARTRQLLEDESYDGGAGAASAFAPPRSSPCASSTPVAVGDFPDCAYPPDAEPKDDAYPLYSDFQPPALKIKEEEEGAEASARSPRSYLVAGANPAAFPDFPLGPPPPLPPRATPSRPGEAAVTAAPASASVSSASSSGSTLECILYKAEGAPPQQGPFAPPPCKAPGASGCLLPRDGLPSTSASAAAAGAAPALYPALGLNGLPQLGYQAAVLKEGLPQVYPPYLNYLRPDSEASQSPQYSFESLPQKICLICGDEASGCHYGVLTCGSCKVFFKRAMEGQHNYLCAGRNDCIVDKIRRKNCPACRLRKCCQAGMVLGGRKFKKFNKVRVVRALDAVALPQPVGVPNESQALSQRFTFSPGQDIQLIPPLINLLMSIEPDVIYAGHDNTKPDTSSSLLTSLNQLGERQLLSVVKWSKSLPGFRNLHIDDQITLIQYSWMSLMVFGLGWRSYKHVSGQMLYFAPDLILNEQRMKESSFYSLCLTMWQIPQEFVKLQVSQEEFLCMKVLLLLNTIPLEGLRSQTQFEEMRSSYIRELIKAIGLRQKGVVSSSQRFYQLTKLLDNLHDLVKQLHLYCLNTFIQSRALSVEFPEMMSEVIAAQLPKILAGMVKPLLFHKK

Experiment [9] in a line: TOX21_PR_BLA_Followup_Agonist_viability: Viability Assessment in the Tox21 HEK293 Progesterone Receptor (PR) Agonism Beta-lactamase Follow-Up Assay (AID 2283935).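 Further: signal loss means lower viability so actives are cytotoxic.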 The essentials: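 Luminescent ATP quantitation (CellTiter-Glo, 30 min, room temperature) in the same wells as the beta-lactamase read, on PR-UAS-bla HEK293T cells exposed to compound for 16 hr at 37C in 2% charcoal-stripped serum.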

The nature of experiment [10]: TOX21_PR_BLA_Followup_Antagonist_viability: Viability Assessment in the Tox21 HEK293 Progesterone Receptor (PR) Antagonism Beta-lactamase Follow-Up Assay (AID 2283936).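 Further: cells exposed to compound with R5020 agonist for 16 h; hits lower the luminescence signal meaning cytotoxicity.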 The gist of the method:
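PR-UAS-bla HEK293T cells in medium with 2% charcoal-stripped FBS were treated with compounds plus R5020 for 16 hr at 37C. After the beta-lactamase read, CellTiter-Glo was added to the same wells and luminescence read after 30 min at room temperature.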

The target of experiment [11] is PGR (gene 5241) (UniProt P06401). Nature of the experiment: TOX21_PR_LUC_Followup_Antagonist: Tox21 HEK293 Progesterone Receptor (PR) Antagonism Luciferase Follow-Up Assay (AID 2283938).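 Further: curve fitted upward as signal gain over DMSO baseline despite antagonist label.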 The essentials: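 Luminescence from ONE-Glo reagent, measured after 30 min at room temperature, served as readout. Cells (HEK293 carrying PR-A-luc) had been treated 16 h at 37C with DMSO-dissolved compounds. Activity was fitted against DMSO controls.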

Experiment [12] is described as follows: TOX21_PR_LUC_Followup_Agonist_viability: Viability Assessment in the Tox21 HEK293 Progesterone Receptor (PR) Agonism Luciferase Follow-Up Assay (AID 2283941).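 Further: loss of signal means cytotoxicity so actives lower viability.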 The essentials:
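Cytotoxicity counter-screen: ATP content by CellTiter-Glo luminescence, loss of signal = reduced viability. HEK293-PR-A-luc, 3,000 cells/well, compound exposure 16 h, 37C.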

Experiment [13] in a line: TOX21_p53_BLA_p5_viability: Viability Assessment in the Tox21 HCT-116 p53 Agonism Beta-lactamase Assay, Phase 5 (AID 2283600). The gist of the method: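 ATP luminescence (CellTiter-Glo, 30 min, RT) served as the viability read-out, with loss of signal indicating cytotoxicity. Compounds in DMSO were pinned at a 217-fold dilution onto 4000 cells/well and incubated 16 h, 37C.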

The record followed here is PubChem BioAssay (EPA / NIEHS).

Structures are written as SMILES. Records with an inconclusive call do not appear. Activity calls are given as the source filed them. How the source made its calls: active means hit-call score of the fitted dose curve at least 0.9, where 1 is the maximum; inconclusive means response in the unintended direction; inactive means score below 0.9.

On to `FC(F)OC(F)(F)C(F)Cl` (centres undefined), for which the call in [1], in [2], in experiment [3], in experiment [4] and in [5] was inactive.
Regarding `C[C@]12CC[C@H]3[C@@H](CCC4=CC(=O)CC[C@@H]43)[C@@H]1CC[C@@H]2O`, the molecule was called inactive in experiment [1], in experiment [2], in [3], in [6], in experiment [7] and in experiment [8]. Besides, the molecule was classed as inactive in [9], in [10], in experiment [11] and in [12].
As for `CNCC(O)c1ccc(O)cc1` (centres undefined), the result in experiment [1], in [2], in [3], in experiment [6], in experiment [7] and in experiment [13] was inactive. For the same molecule, the result in experiment [5] was inactive.
For `Oc1ccc(C(=C(Cl)Cl)c2ccc(O)cc2)cc1`, the molecule was called inactive in experiment [1], in experiment [3], in [7] and in experiment [13]. Besides, the concentration at half-maximal activity (AC50) (commonly the concentration at which the activity in the assay is half-maximal) in experiment [2] is 41.2 µM (active); in [6], 77.7 µM (active); in [5], 72.4 µM (active).
With `Oc1cc(Cl)c(Cl)c(Cl)c1`, the AC50 in experiment [1] was 44.1 µM (active); in experiment [2], 10.2 µM (active); in [6] it was 69.4 µM (active); in [7], 13.2 µM (active); in experiment [5], 37.5 µM (active). Also, the result in experiment [3] and in [13] was inactive.
As for `CC(=O)[C@H]1CC[C@H]2[C@@H]3CC[C@H]4C[C@](C)(O)CC[C@]4(C)[C@H]3CC[C@]12C`, the call in experiment [1], in [2], in experiment [3], in experiment [6], in experiment [7] and in [5] was inactive.
For the molecule `c1ccc(C2CC2)c(OCC2=NCCN2)c1`, the molecule was called inactive in [1], in experiment [2], in experiment [3], in [6], in experiment [7] and in experiment [13]. For the same molecule, in experiment [5], the outcome was inactive.
